Data from the supplement of paper PMC4840960.
± gives the standard deviation of the averaged measurements.

Legend:
[1] = test system: E18 rat cortical neuron-glia co-culture; assay: fiber score / MBP score (myelination specific beyond OL differentiation) (ratio); higher = more myelination-specific MBP alignment; settings: treatment time: 8 days (DIV5-DIV13)
Outline: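 The measure is the ratio of fiber score to MBP score, where fiber score is continuous MBP fiber length per Olig2+ nucleus and MBP score is thresholded MBP area × intensity per Olig2+ nucleus. Primary E18 rat cortical co-cultures received library compounds at 1 or 5 µM in myelination medium from DIV5 to DIV13, then were fixed in 4 % paraformaldehyde and stained for MBP, Olig2 and DAPI before analysis of four 10X fields per well in duplicate wells.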

[2] = test system: E18 rat cortical neuron-glia co-culture; assay: myelination (MBP fiber length per Olig2+ nucleus), % of 1 µM DAPT response (DMSO = 0) (% of DAPT); higher = more myelination, active = 50 or more; settings: treatment time: 8 days (DIV5-DIV13)
Outline: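 The myelination value was the continuous straight MBP fiber length per Olig2+ nucleus, scaled between 0.1 % DMSO (0) and a 1 µM positive control (100). It was measured in primary E18 rat cortical co-cultures treated with library compounds at 1 or 5 µM in myelination medium from DIV5 through DIV13. Cells were fixed in 4 % paraformaldehyde and stained for MBP, Olig2 and DAPI, and four 10X fields per well were imaged in duplicate wells.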

| Structure (SMILES) | fiber score / MBP score ([1]; 1 µM) | fiber score / MBP score ([1]; 5 µM) | myelination ([2]; 1 µM) | myelination ([2]; 5 µM) |
| --- | --- | --- | --- | --- |
| CC[C@@H]1C=CC=CC[C@H](C)[C@@H](O)[C@@H](C)C(=O)[C@H](C)[C@@H](O)[C@H](C)C(=O)[C@H](C)[C@@H](O)[C@H](C)C=CC(=O)O[C@H]2[C@@H](C)[C@@H](CC1)O[C@@]1(CC[C@@H](C)[C@@H](C[C@H](C)O)O1)[C@@H]2C [Oligomycin C] | 0.799 | 1.11 | -6.58 (inactive) | 47.7 (inactive) |
| CCCN1C[C@H](CSC)C[C@@H]2c3cccc4[nH]cc(c34)C[C@H]21 [Pergolide] | 0.689 | 0.278 | -19.3 (inactive) | -24.9 (inactive) |
| C[C@]12CC[C@H]3[C@@H](CCC4=CC(=O)CC[C@@H]43)[C@@H]1CC[C@@H]2O [Nandrolone] | 0.984 | 0.883 | -3.41 (inactive) | -16.8 (inactive) |
| O[C@@H]1CCCC[C@H]1N1CCC(c2ccccc2)CC1 (racemic) [Vesamicol] | 0.528 | 0.361 | -34.6 (inactive) | -46 (inactive) |
| C=C1C[C@@H]2[C@H](CC[C@]3(C)C(=O)CC[C@@H]23)[C@@]2(C)C=CC(=O)C=C12 [Exemestane] | 0.805 | 0.86 | -11.3 (inactive) | -11.8 (inactive) |
| COc1ccc(C(CN(C)C)C2(O)CCCCC2)cc1 (configuration not stated) [Venlafaxine] | 0.576 | 1.02 | -11.7 (inactive) | -3.31 (inactive) |
| c1ccc2c3c([nH]c2c1)CNCC3 [Tryptoline] | 0.757 | 0.905 | -12 (inactive) | -4.44 (inactive) |
| CCOC(=O)c1cncn1[C@H](C)c1ccccc1 [Etomidate] | 0.772 ± 0.06 | 0.987 ± 0.1 | -14.6 (inactive) | 6.64 (inactive) |
